The values below come from PubChem BioAssay (EPA / NIEHS).

A word on the AC50: it is the concentration giving half of the maximal activity seen.

The source made the active and inactive calls. The calls were made as follows: active = hit-call score of the fitted dose curve at least 0.9, where 1 is the maximum; inactive = score below 0.9.

Sequence of Fatty acid synthase (Homo sapiens) (P49327 whole entry, looked up): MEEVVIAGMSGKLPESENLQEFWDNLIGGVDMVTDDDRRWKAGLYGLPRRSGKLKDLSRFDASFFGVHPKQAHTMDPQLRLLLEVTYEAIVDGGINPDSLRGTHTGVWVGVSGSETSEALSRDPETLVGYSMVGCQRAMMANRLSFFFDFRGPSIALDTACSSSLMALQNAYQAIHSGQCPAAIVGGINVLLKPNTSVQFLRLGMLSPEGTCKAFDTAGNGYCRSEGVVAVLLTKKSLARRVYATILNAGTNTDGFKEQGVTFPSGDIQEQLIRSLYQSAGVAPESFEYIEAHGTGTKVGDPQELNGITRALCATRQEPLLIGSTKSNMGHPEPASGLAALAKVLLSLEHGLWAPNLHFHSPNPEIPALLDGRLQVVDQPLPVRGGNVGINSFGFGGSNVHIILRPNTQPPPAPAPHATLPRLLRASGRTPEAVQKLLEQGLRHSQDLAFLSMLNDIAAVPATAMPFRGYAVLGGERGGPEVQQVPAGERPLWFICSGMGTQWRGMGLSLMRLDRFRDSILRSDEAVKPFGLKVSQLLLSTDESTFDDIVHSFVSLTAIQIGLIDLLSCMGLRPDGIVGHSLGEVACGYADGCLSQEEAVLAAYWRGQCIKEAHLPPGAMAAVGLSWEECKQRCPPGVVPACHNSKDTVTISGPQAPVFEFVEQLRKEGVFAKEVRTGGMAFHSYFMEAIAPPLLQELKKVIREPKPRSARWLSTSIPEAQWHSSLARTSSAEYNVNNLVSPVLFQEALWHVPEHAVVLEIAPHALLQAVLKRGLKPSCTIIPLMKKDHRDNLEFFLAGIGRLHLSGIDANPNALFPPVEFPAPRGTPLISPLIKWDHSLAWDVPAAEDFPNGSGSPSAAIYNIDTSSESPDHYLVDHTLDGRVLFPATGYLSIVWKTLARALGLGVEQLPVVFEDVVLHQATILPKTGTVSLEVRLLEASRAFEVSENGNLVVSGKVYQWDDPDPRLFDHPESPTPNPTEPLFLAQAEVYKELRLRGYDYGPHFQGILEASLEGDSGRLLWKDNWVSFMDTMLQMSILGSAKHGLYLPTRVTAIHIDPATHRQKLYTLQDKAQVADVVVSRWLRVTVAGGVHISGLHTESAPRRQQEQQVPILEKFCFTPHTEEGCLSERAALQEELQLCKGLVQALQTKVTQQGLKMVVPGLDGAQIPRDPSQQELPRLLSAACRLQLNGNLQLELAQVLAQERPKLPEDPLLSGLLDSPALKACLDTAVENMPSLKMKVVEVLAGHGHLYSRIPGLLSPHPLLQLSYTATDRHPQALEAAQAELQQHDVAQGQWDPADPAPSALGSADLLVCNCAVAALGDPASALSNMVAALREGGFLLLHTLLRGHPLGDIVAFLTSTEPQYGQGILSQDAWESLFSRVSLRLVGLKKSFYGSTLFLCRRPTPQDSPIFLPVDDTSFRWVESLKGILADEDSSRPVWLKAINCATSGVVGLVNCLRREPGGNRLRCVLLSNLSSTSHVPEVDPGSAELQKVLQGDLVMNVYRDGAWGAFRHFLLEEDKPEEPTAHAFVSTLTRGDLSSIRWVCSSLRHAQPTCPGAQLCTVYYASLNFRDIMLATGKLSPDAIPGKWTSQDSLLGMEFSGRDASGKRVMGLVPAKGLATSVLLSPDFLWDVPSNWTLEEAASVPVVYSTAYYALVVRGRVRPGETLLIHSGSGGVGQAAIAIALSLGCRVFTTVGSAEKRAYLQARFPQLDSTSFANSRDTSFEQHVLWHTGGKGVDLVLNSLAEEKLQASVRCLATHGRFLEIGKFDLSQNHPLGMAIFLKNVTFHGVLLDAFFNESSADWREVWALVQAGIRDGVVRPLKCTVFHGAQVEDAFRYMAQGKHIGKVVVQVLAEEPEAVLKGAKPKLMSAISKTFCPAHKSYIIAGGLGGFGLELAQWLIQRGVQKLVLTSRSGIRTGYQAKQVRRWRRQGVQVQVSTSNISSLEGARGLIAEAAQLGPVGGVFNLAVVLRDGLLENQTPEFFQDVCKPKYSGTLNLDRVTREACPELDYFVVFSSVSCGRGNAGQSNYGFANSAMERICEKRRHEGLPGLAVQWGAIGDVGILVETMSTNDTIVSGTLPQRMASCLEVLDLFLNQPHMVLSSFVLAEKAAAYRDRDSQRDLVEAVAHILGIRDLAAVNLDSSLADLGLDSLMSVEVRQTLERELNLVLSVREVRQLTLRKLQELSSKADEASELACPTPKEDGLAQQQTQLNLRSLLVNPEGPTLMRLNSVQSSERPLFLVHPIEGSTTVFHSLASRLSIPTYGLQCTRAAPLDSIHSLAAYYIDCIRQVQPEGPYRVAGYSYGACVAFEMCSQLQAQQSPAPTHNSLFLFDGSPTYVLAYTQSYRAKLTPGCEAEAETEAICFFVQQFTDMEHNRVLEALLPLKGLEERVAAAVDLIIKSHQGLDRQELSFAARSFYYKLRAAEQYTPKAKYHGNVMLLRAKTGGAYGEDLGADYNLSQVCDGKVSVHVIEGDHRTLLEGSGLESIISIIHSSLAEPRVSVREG

Read-out in this assay: Fatty acid synthase (Homo sapiens) (UniProt P49327)
The assay is described as follows: LTEA_HepaRG_FASN: Life Technologies and Expression Analysis (LTEA) Assay for Fatty Acid Synthase (FASN) using HepaRG (AID 2283448). Particulars: mRNA level, 48 h; actives raise or lower the signal. How it is done:
LTEA_HepaRG is a cell based, multiplexed-readout assay that uses HepaRG, a human liver cell line, with measurements taken at 48 hours after chemical dosing on a 96-well plate.LTEA_HepaRG_FASN is one of 102 assay component(s) measured in the LTEA HepaRG cell culture assay. It is a marker of Steatosis.Data from the assay component LTEA_HepaRG_FASN was analyzed into 1 endpoint. This assay endpoint, LTEA_HepaRG_FASN, was analyzed with bidirectional fitting relative to DMSO as the negative control and baseline of activity. Using a type of inducible reporter, measures of mRNA induction for gain or loss-of-signal activity can be used to understand regulation of transcription factor activity. To generalize the intended target to other relatable targets, this assay endpoint is annotated to the lyase intended target family, where the subfamily is fatty acid synthase.
A total of 1060 chemcials from the ToxCast library were tested in eight-point concentration-response experiments. Cell culture and cytotoxicity assays were conducted at Thermo Fisher Scientific's Custom Services facility (Madison, WI). A single lot of human HepaRG cells (Thermo Fisher Scientific, Frederick, MD) was used for the cell culture experiments. 96-well format collagen type I coated plates of human HepaRG cells were prepared using established methods. Briefly, cryopreserved HepaRG cells were thawed, plated at a density of approximately 100,000 cells/well in HepaRG Thaw, Plate, and General Purpose media (HPRG770, Thermo Fisher Scientific), and incubated for 48 hours. 0.5% DMSO was selected as vehicle control to balance the requisite need of DMSO in HepaRG cultures to maintain differentiation (for example, baseline metabolism, proportions of hepatocytes vs. cholangiocytes), while enabling further hepatic receptor pathway activation (for example, PXR and CAR) in response to chemical exposure. 48 hours after plating, the culture medium was replaced with HepaRG Serum-Free Incudtion Media. Cells were exposed to each test chemical in duplicate and maintained in CO2 incubators for another 48 hours. Chemical plates were thawed to room temperature and 200x concentrations of treatment groups were prepared. 8-point conentration-reponse curves were made with the highest exposure at 100 uM, followed by half-log dilutions, all in 0.5% DMSO. Each test plate contained variouse controls, induction positive controls (1mM phenobarbital), cytotoxicity positive controls ([…] aflatoxin B1), vehicle controls (0.5% DMSO), and total lysis controls (0.5% DMSO). Cell morphology images were taken using an Essen IncuCyte FLR automated microscope, with six 96-well plates imaged in about 24 minutes. Images were captured and exported and JPEG files. Spent culture media was transfered to black-well plates for the LDH assay, and remaining media was sorted at -80 C for later use. Cells were treated with RLT buffer and frozen until shipped for gene expression analysis. Total RNA was isolated from the cell suspension in 75 uL of Buffer RLT (Qiagen, Germantown, MD 20874) by Quintiles/Expression Analysis (Durham, NC) using a custom isolation procedure. Total RNA from each plate well was transferred to a preamplification plate. Fluidigm's 96.96 Dynamic ArrayTM (Fluidigm, Amsterdam, the Netherlands) technology was used for gene expression analyses by quantitative reverse transcription polymerase chain reaction (qRT-PCR, performed by Quintiles/Expression Analysis, Durham, NC)89. Standard TaqManTM Assays (Applied Biosystems/ThermoFisher Scientific, Foster City, CA) were used to assess the expression of 93 genes selected based on their selectivity and sensitivity to important hepatic receptors known to be modulated by environmental chemicals; importance in human hepatocyte functionality; and hepatotoxicity. […]
Take `CCOC(=O)c1ccccc1C(=O)OCC`: the call was inactive.
For `Cc1ccc([N+](=O)[O-])cc1C`, the call was inactive.
The same measure, in the same setting: the same measure for `ClC(Cl)(Cl)c1ccccc1`: “inactive”; for `O=C(O)C(Cl)Cl`: “inactive”.
On the same count and under the same terms, the same measure for `O=[N+]([O-])c1ccccc1`: “inactive”.
Consider `c1cc2c3c(cccc3c1)CC2`, for which the molecule was classed as inactive.
As to `[N-]=[N+]=[N-]`, the result was inactive.
On the same count and under the same terms, the same measure for `CCCCN(CCCC)SN(C)C(=O)Oc1cccc2c1OC(C)(C)C2`: “inactive”; for `CCOP(=S)(OCC)SCSCC`: “inactive”; for `CCN(CC)c1ccccc1`: “inactive”.
The same measure, in the same setting: the same measure for `O=C(O)C1C(C(=O)O)C2(Cl)C(Cl)=C(Cl)C1(Cl)C2(Cl)Cl` (stereo not given): “inactive”; for `CN(C)C(=O)Cl`: “inactive”.
Regarding `c1ccc2c(c1)Nc1ccccc1S2`, the half-maximal activity concentration (AC50) was 50 µM (active).
Regarding `CC(Cc1ccc(OCC(=O)O)cc1)NCC(O)c1csc(C(F)(F)F)n1` (stereo not given), the result was inactive.
Same read-out and setting: the same measure for `c1nc[nH]n1`: “inactive”; for `CC(Cl)(Cl)C(=O)O`: “inactive”.
On the same count and under the same terms, the result for `ClC(Cl)c1ccccc1` reads “inactive”; that for `CCC1(c2ccccc2)C(=O)N=C(O)NC1=O` (stereo not given), “inactive”; that for `O=[N+]([O-])c1ccc(Cl)c(Cl)c1`, “inactive”.
The same measure, in the same setting: the result for `CCCCCCCc1ccc(O)cc1` reads “inactive”; that for `Nc1ccc(Cl)cc1`, “inactive”; that for `c1ccc(OP(Oc2ccccc2)Oc2ccccc2)cc1`, “inactive”.
With `CSC(C)(C)C=NO`, the molecule was classed as inactive.
Still for that read-out and setting: the result for `CC(C)(C)OOC(C)(C)C` reads “inactive”; that for `CCCCN(CCCC)N=O`, “inactive”; that for `Cc1ccc(O)cc1C`, “inactive”.
On to `CCOP(=S)(Oc1ccc([N+](=O)[O-])cc1)c1ccccc1` (stereo not given), for which the molecule was called inactive.
Still for that read-out and setting: the result for `COCCOCCO` reads “inactive”; that for `CCNc1nc(Cl)nc(NC(C)(C)C)n1`, “inactive”.
Same read-out and setting: the same measure for `OCC1CO1` (stereo not given): “inactive”.
On to `Cc1ccc(N)cc1N`, for which the AC50 is 14.7 µM (active).
Take `CC(C)(C)c1ccc(O)cc1`: the call was inactive.
On the same count and under the same terms, the result for `O=P1(N(CCCl)CCCl)NCCCO1` (stereo not given) reads “inactive”.
Consider `Nc1cc2c3c(c1)C(c1ccccc1)=N[C@@H](NC(=O)c1cccnc1)C(=O)N3CC2`, for which the call was inactive.
Same read-out and setting: the same measure for `O=P(Oc1ccccc1)(Oc1ccccc1)Oc1ccccc1`: “inactive”; for `Cc1cccc(N)c1`: “inactive”.
For `CCCN(CCC)c1c([N+](=O)[O-])cc(C(C)C)cc1[N+](=O)[O-]`, the call was inactive.
Still for that read-out and setting: the same measure for `CCOc1ccc(C(C)(C)COCc2cccc(Oc3ccccc3)c2)cc1`: “inactive”; for `CCOS(=O)(=O)OCC`: “inactive”.
Regarding `Nc1ccc2ccccc2c1`, the half-maximal activity concentration (AC50) was 10.6 µM (active).
